Compound activity: PubChem BioAssay, National Center for Advancing Translational Sciences (NCATS)
Rows were chosen to be rich in hits. Some 3.1% of all compounds tested hit in one or more screens of this group.
GLS inhibitor – qHTS for Inhibitors of Glutaminase (GLS) | Potency, µM (series often up to 45.5 µM), without a hit: top-dose activity change, negative = inhibition, hits mostly inhibitors | 410,000 compounds, 0.21% hits | Glutaminase kidney isoform, mitochondrial (Homo sapiens), O94925 | GLS enzymatic activity, qHTS titration | AID 624170, 2012; note: potency is the fitted concentration of half-maximal effect
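Coupled fluorescence readout: glutamate oxidase/HRP/Amplex Red detect glutamate formed by hKGA from L-glutamine (1 mM solution added). Buffer 45 mM KH2PO4 pH 8.2, 0.02% Tween-20; reads at t0 and 30 min RT.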
PLK1 PBD block – qHTS for Inhibitors of PLK1-PDB (polo-like kinase 1 - polo-box domain): Primary Screen | Plk1 PBD binding of FITC phosphopeptide, fluorescence polarization | 360,000 compounds, 2.8% hits | Potency, µM, for inactives: max response, negative = inhibition, usual class: inhibitors | Serine/threonine-protein kinase PLK1 (Homo sapiens), P53350; note: potency is the fitted concentration of half-maximal effect; series mostly up to about 57 µM; nearly all actives have a fitted effect of over 65% in size
VDR inh – Inhibitors of the vitamin D receptor (VDR): qHTS. AID 504847, 2011. VDR-SRC2-3 peptide fluorescence polarization, 2 h. 400,000 compounds, 0.93% hits. Potency, µM, without a hit: max response, negative = inhibition, actives largely listed as inhibitors; note: potency is the fitted concentration of half-maximal effect
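The screen uses fluorescence polarization to detect compounds that interfere with recruitment of the SRC2-3 coactivator peptide to VDR; plates are read after 2 h at room temperature.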
PI4K2A block – qHTS for small molecular inhibitors of PI4K2A; 420,000 compounds, 0.13% hits; purified PI4K2A, ADP-Glo luminescence, 1 h; hits give low values; activity change, negative = inhibition, % at 76.9 µM; Phosphatidylinositol 4-kinase type 2-alpha (Homo sapiens), Q9BTU6; in the data active = activity change below about -50%; inconclusive = mostly about -30% to -49%;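 note: -100% = wells without enzyme as full effect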
Target sequence (Q9BTU6 whole entry, looked up): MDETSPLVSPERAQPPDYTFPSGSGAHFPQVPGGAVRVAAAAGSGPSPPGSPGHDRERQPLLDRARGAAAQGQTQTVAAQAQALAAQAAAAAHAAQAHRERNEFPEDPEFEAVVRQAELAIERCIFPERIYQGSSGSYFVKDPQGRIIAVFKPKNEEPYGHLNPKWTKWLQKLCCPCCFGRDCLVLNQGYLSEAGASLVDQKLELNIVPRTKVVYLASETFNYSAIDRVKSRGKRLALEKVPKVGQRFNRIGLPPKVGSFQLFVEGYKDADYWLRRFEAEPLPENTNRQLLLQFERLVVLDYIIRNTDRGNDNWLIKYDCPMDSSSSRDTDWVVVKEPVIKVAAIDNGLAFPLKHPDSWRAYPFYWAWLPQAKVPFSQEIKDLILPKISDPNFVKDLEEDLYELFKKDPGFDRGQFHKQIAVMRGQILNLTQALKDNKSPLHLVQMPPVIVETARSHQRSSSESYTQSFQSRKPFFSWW
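In this quantitative HTS, ADP production by PI4K2A was quantified luminescently after 1 h at ambient temperature; 100 microM adenosine served as plate-quality control.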
KAT2A inh – qHTS Assay for Inhibitors of GCN5L2. Histone acetyltransferase KAT2A (Homo sapiens), Q92830. GCN5L2 HAT assay, ThioGlo1 CoA-SH fluorescence. Potency, µM (series often up to 58.9 µM), inactives show at the highest dose activity change, negative = inhibition, actives largely listed as inhibitors. 390,000 compounds, 0.21% hits. AID 504327, 2011; note: potency is the fitted concentration of half-maximal effect
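GCN5L2 (20nM final) in 50mM HEPES, 0.1mM EDTA pH 7.5, 0.01% Tween-20 was preincubated 15 min at room temperature with compound, then given ThioGlo1 (50uM), H3(1-25) peptide (75uM) and acetyl-CoA (70uM); CoA-thiol fluorescence (Ex340/Em540) was read at 0 and 20 min.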
* hit, by the source's call; ? = inconclusive; / = not tested or not shown. Unless noted, calls come from the whole dose curve; as a rule, active = well fitted curve in the direction sought with a large enough effect; inconclusive = small, poorly fitted or top-dose-only effect, or another doubt; inactive = no such curve, though single readings can be large; an effect the other way counts as inactive or inconclusive. Unless noted, % is set by controls: 0 for no effect and ±100 for the full control effect.

SMILES | GLS inhibitor | PLK1 PBD block | VDR inh | PI4K2A block | KAT2A inh
COc1ccc(S(=O)(=O)N2c3ccc(Cl)cc3[C@@](O)(c3ccccc3Cl)[C@H]2C(=O)N2CCC[C@@H]2C(N)=O)cc1OC | / | / | / | -2 | /
N#CC1=C(S)N(c2ccccc2)C(c2cccs2)NC1=O (stereo unspecified) | -11% | ? | ? | -8 | -18%
CCS(=O)(=O)N1CCC(C(=O)Oc2ccc(Cl)cc2)CC1 | -3% | 27µM* | -12% | 1 | -1%
COc1ccc(NS(=O)(=O)c2ccc3oc(SC)nc3c2)cc1 | 18% | 21µM* | 0% | 0 | -7%
CCn1cc(/C=C(\NC(=O)c2ccc(OC)c(OC)c2)C(=O)N2CCN(C)CC2)c2ccccc21 | -4% | 27µM* | ? | 1 | -9%
COc1cc(/C=C2\COC/C(=C\c3ccc(O)c(OC)c3)C2=O)ccc1O | 20% | -2% | ? | -13 | -8%
N#CC1=C(N)SC(N)=C(C#N)C1c1ccc([N+](=O)[O-])cc1 | -29% | 9.5µM* | 79µM* | 11 | -6%
CC1=C(C(N)=O)C(c2cccs2)NC(=S)N1 (stereo unspecified) | 2% | 27µM* | ? | 6 | -8%
CC(=O)Nc1ccc(SC(C)C(=O)NC(N)=O)cc1 (stereo unspecified) | 6% | 24µM* | -20% | 0 | -7%
Fc1ccc(CNCCC(Cc2ccccc2)c2ccco2)cc1 (stereo unspecified) | 9% | -11% | 13% | 9 | 1%
Cc1ccc(C(c2c(O)nc3n(c2=O)CCS3)c2c(O)nc3n(c2=O)CCS3)cc1 | -11% | 17µM* | 50µM* | -52* | 0%
Cc1ccc(NS(=O)(=O)c2coc(C(N)=O)c2)cc1F | 10% | 24µM* | -25% | -1 | 1%
CCOc1cccc2c1OC1(C)CC2NC(=O)N1c1ccc(OC)cc1 (stereo unspecified) | -28% | 13µM* | -11% | -3 | -15%
N#C/C(=C(/O)c1ccc2c(c1)OCO2)c1nc2cc(C(F)(F)F)ccc2s1 | -6% | ? | -4% | -5 | -4%
NC1=CC(=O)C(=O)c2ccccc21 | 3% | -22% | 45µM* | ? | /
CN1C(=O)c2cc(NC(=O)Cc3ccccc3)ccc2OC[C@H]2O[C@H](CC(=O)O)CC[C@H]21 | / | / | / | 0 | /
Cc1ccc(S(=O)(=O)c2nc(-c3ccccc3F)oc2N2CCCCC2)cc1 | 11% | / | 0% | 1 | -5%
NCCCC[C@H]1NC(=O)[C@H](CCC(=O)O)NC(=O)c2cc([N+](=O)[O-])cc(I)c2OCC[C@@H](C(N)=O)NC1=O | ? | 7.5µM* | ? | -11 | -3%
N#Cc1c(-c2ccccc2)cc(-c2ccccc2)nc1SCC(O)CS(=O)(=O)Cc1ccc(Cl)cc1 (stereo unspecified) | 1% | / | 28µM* | 5 | ?
Cc1c(Cl)cccc1NC(=O)N1CCN(C(=O)c2ccco2)CC1 | 2% | 17µM* | -25% | 1 | -15%
CN(C)c1ccc(C(=S)NC2CCCCC2)cc1 | 3% | 13µM* | ? | -5 | -9%
O=C(CNC(=O)c1nc[nH]c1C(=O)N1CCNCC1)OCc1ccccc1 | 0% | 5% | -3% | -3 | 1%
CC(C)CSc1nnc2[nH]c(=O)cc(N)n12 | 4% | -7% | -10% | -11 | -1%
N#Cc1cc([N+](=O)[O-])c(-n2nnc3ccccc32)c([N+](=O)[O-])c1 | 100% | 11µM* | ? | 4 | -7%
c1ccc(-c2nc(-c3cccc4ccccc34)c(NC3CCCCC3)o2)cc1 | / | / | -23% | / | /
SMILES | GLS inhibitor | PLK1 PBD block | VDR inh | PI4K2A block | KAT2A inh
CCOC1=C2CN(S(=O)(=O)c3ccc(C)cc3)C(c3ccc(CC)cc3)CC2N(S(=O)(=O)c2ccc(C)cc2)C(c2ccc(CC)cc2)C1 (stereo unspecified) | / | -4% | / | -2 | /
COC(=O)[C@H]1[C@H]2C[C@@H]3c4[nH]c5ccccc5c4CCN3C[C@H]2C[C@@H](OC(=O)c2cc(OC)c(OC)c(OC)c2)[C@@H]1OC | 6% | / | 35µM* | / | ?
O=[N+]([O-])c1cc(Cl)cc(/C=N/NC(=S)Nc2ccc(S(=O)(=O)N3CCOCC3)cc2)c1O | 41% | 17µM* | -13% | 17 | ?
Cc1cccc(NC(=O)COc2ccc3c(c2)CCC3)n1 | 3% | -3% | -4% | -3 | -2%
CC(C)C[C@@H](CN)NC(=O)c1nc[nH]c1C(=O)N[C@@H](C)C(=O)CNC[C@H](CC(C)C)NC(=O)c1nc[nH]c1C(=O)N[C@@H](Cc1ccccc1)C(=O)O | ? | ? | -27% | -7 | /
Cc1ccc(-n2c(SCC(=O)NN=Cc3ccc(-c4ccccc4)cc3)nnc2-c2ccccc2)cc1 | / | / | / | 2 | /
COc1ccc(NC(=S)N(CCN(C)C)C(C)c2ccco2)cc1Cl (stereo unspecified) | 1% | 24µM* | -22% | 2 | 4%
NC(=O)c1ccc(NC(=O)c2cncn2-c2ccccc2)cc1 | ? | 24µM* | 79µM* | 1 | -2%
COCCNC(=S)c1ccc(Br)cc1 | -5% | 11µM* | ? | -3 | -10%
N#CC1=C(S)N(c2ccc(F)cc2)C(c2ccco2)NC1=O (stereo unspecified) | -6% | ? | ? | -2 | -7%
O=C(C1CCCN(Cc2ccc(Cl)cc2)C1)N1CCCCC1 (stereo unspecified) | 1% | -4% | -5% | 4 | 7%
CCOC(=O)C1CCN(C(=O)CC(C)c2ccccc2)CC1 (stereo unspecified) | 5% | 24µM* | ? | 0 | /
COc1ccc(CN2CCNC(=O)C2CC(=O)N(C)Cc2nccs2)c(OC)c1 (stereo unspecified) | 4% | 27µM* | -16% | -5 | -2%
CC1=NN(C(N)=S)C(=O)C1N=Nc1ccc(Cl)cc1 (stereo unspecified) | -9% | 13µM* | ? | 35 | -13%
COc1ccccc1NC(=S)NC(=O)Cc1ccc(Cl)cc1 | -3% | -5% | -2% | -1 | 2%
CC(=O)Nc1ccc(S(=O)(=O)NNC(=O)c2ccc3c(c2)OCO3)cc1 | 1% | 0% | 1% | -3 | 1%
CN(C)/N=C/c1ccc(Sc2ccccc2[N+](=O)[O-])o1 | 26% | 6µM* | -18% | -4 | -12%
COc1cc(C(=O)NCCc2ccc(F)cc2)c([N+](=O)[O-])cc1OC | 5% | 13µM* | 2% | 4 | -2%
CC(C)c1ccccc1NC(=O)COC(=O)/C=C/c1cccc([N+](=O)[O-])c1 | -18% | 15µM* | ? | -2 | 1%
Cc1ccc(Cl)cc1NC(=S)N(CCCN1CCN(C)CC1)Cc1cccs1 | 10% | -6% | 7% | -18 | -14%
Nc1ncnc2c1ncn2C1CCCC1 | 1% | -12% | 0% | -65* | -4%
COCCN(Cc1cc2cc(C)ccc2nc1Cl)C(=O)Nc1ccccc1OC | -1% | 1% | -6% | -3 | -2%
